tim10-1 inh: growth inhibitors of tim10-1 mutant yeast; S. cerevisiae tim10-1 ts strain growth, BacTiter-Glo, 24 h; inhibition, % at 20 µM; 330,000 compounds, 2.2% hits; AID 463190;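 active means inhibition of at least 40%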;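 further: mutant grown at 25 °C; 0% = DMSO wells with yeast and 100% = wells holding no yeast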
SKKanGAS inh: blocks kanamycin growth of S. pyogenes SKKanGAS strain; BacTiter-Glo, 6 h; inhibition, % at 7.5 µM; 300,000 compounds, 1.3% hits;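 active means mean replicate score, as percent of positive control median, at least 50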;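 further: strain carries kanamycin resistance gene driven by streptokinase promoter and grows in 40 µg/ml kanamycin; loss of luminescence reflects streptokinase promoter inhibition or plain growth inhibition; 0% = median of DMSO wells and 100% = positive control at its reference dose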
tim23-1 inh: growth inhibitors of tim23-1 mutant yeast; S. cerevisiae tim23-1 growth, BacTiter-Glo luminescence, 24 h; inhibition, % at 20 µM; 330,000 compounds, 1.3% hits; AID 463212;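 active means growth inhibition of the mutant yeast at or above 50%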;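 further: temperature-sensitive mutant grown at 25 °C; plate controls were DMSO-treated mutant yeast for no effect and medium wells lacking yeast for full effect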
PfHsp90 set2: reduces growth (ATP signal) of yeast expressing P. falciparum Hsp90. S. cerevisiae expressing PfHsp90, BacTiter-Glo ATP, 48 h; yeast lacking PDR1 and PDR3 efflux regulators. inhibition, % at 9.4 µM. 310,000 compounds, 0.32% hits. AID 504621;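 active means every replicate shows inhibition above about 80%, whatever the replicate mean, limit read from the data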;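 further: 0% = DMSO neutral controls and 100% = 20 µM radicicol positive controls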
V-ATPase pHluor: yeast V-ATPase proton transport regulation by pHLuorin; S. cerevisiae, pHLuorin cytosolic pH fluorescence; response, % at 10 µM; 350,000 compounds, 0.37% hits; in the data active means response mostly above about 7.3%, no sharp cut-off; inactive means mostly below about 5.4%; further: actives read high
TIM10 inh: growth inhibitors of TIM10 yeast strain; S. cerevisiae TIM10 strain growth, BacTiter-Glo luminescence, 24 h; AID 463195; inhibition, % at 10 µM; 330,000 compounds, 1.4% hits;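 active means inhibition of 40% or more at the single tested concentration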;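 further: wild-type TIM10 isogenic control strain grown at permissive 25 °C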
Starred values were filed as active, the others as inactive; · = no result shown. The list is not random: actives were taken first. Their share in the collection is about 4.6%.

SMILES | tim10-1 inh | SKKanGAS inh | tim23-1 inh | PfHsp90 set2 | V-ATPase pHluor | TIM10 inh
OC[C@@H](O)[C@H](O)C(/C=N/Nc1ccccc1)=N\Nc1ccccc1 | -11 | 0 | 6 | 10 | 7 | 6
CCOc1cc(/C=C2/NC(=S)NC2=O)ccc1OCc1ccc([N+](=O)[O-])cc1 | 7 | 74* | -6 | · | 1 | -5
CN1C(=O)C(N=Nc2ccc([N+](=O)[O-])cc2)SC1=S (stereo not drawn) | · | · | · | 114* | -6 | ·
COc1cccc(-c2sc3ccc(OC)cc3c2C#CC2(O)CCCCC2)c1 | 15 | · | 17 | -1 | -1 | 13
O=S(=O)(c1ccc(F)cc1)c1nc(-c2ccccc2)oc1N1CCOCC1 | 28 | 54* | 27 | 4 | 2 | 3
O/N=C\c1ccccc1Oc1ccc(F)cc1 | -1 | 4 | 8 | -6 | -1 | -5
CCOC(=O)c1cc2cc(OCc3ccccc3)ccc2nc1C | -74 | 0 | -40 | 118* | 0 | 0
C[C@H]1c2cccc(O)c2C(O)=C2C(=O)[C@]3(O)C(O)=C(C(N)=O)C(=O)[C@@H](N(C)C)C3[C@@H](O)C21 (stereo partly drawn) | -5 | 105* | -3 | 11 | 0 | -10
Cc1ccc2nc(-c3ccccn3)c(Nc3ccccc3C)n2c1 | 27 | 92* | -19 | -2 | -3 | 21
CCCN1CCc2c(sc(NC(=O)CCS(=O)(=O)c3ccccc3)c2C(=O)OC)C1 | 18 | 14 | 22 | -42 | 2 | 4
CC(C)COCc1ccc(O)c2ncccc12 | 3 | 83* | 16 | 1 | -1 | 13
COc1cccc(/C=C2/SC(=S)N(CC(=O)NNC(=O)c3ccccc3O)C2=O)c1 | -6 | 98* | 1 | 0 | 1 | 25
O=C(NCc1nc(-c2ccc(C(F)(F)F)cc2)no1)Nc1cc(Cl)cc(Cl)c1 | 26 | 109* | 11 | -14 | 1 | 22
NC(=O)c1cc[n+](CC2=C(C(=O)O)N3C(=O)[C@@H](NC(=O)C(c4ccccc4)S(=O)(=O)[O-])[C@H]3SC2)cc1 (stereo partly drawn) | -19 | -8 | -4 | -17 | 1 | -2
COc1ccc2nc(NC(=O)CN(C)S(=O)(=O)c3cccs3)sc2c1 | 31 | 7 | 31 | -15 | -3 | 25
Cc1nc(N/N=C\c2ccc3c(c2)OCO3)sc1C | 0 | 53* | 25 | 23 | -1 | 6
Cc1cc(C)n(-c2nc(N(c3ccccc3)c3ccccc3)nc(-n3nc(C)cc3C)n2)n1 | 12 | 108* | 12 | · | -2 | 25
O=C(O)C1CC(O)CN1C(=O)c1ccco1 (stereo not drawn) | 11 | -3 | 1 | -23 | -5 | -15
Cc1cccc(C)c1NC(=O)CN(C)CC(=O)Nc1sc2c(c1C(N)=O)CCC2 | -5 | 50* | 11 | -12 | 2 | 6
Cc1ccc(/C(O)=C/C(=O)C(=O)NC23CC4CC(CC(C4)C2)C3)cc1 | -2 | 54* | 19 | -9 | -3 | -7
CC(=NNC(=S)N(Cc1ccccn1)Cc1ccccn1)c1cnccn1 | · | · | · | 110* | 1 | ·
c1ccc2c(c1)OCCOCCOCCOCCOc1ccccc1OCCOCCOCCO2 | 22 | -6 | 29 | 1 | 1 | 12
COC(=O)c1sccc1N/N=C/c1cccc(Oc2ccccc2)c1 | -8 | -3 | -10 | -14 | 1 | 2
O=C(OCC(=O)N1CCN(C(=O)c2ccco2)CC1)c1cccc(S(=O)(=O)N2CCc3ccccc32)c1 | 22 | 3 | 16 | -14 | 0 | -3
CN1C[C@@H]2[C@@H]3C(=O)N(C)C(=O)[C@@H]3[C@](C)(C1=O)N2C(=O)c1ccc(C(F)(F)F)cc1 | · | · | · | 20 | -2 | ·
O=C(CCn1ccnc1)Nc1cc(Cl)ccc1O | 11 | -3 | 11 | -5 | -6 | 12
CNc1nc(-c2ccccc2)nnc1C(F)(F)F | -3 | 6 | 9 | 7 | 1 | 2
OCCN1CCN(Cc2cc(Cl)c3cccnc3c2O)CC1 | 33 | -8 | -4 | 1 | -1 | 16
COc1ccccc1-c1cn[nH]c1-c1ccc(OCc2ccc(F)cc2)cc1O | 11 | 51* | 30 | -3 | 0 | 21
Cc1ccc(N2C(=O)C3CC(c4ccccc4)=C4C5C=CC(C6C(=O)N(c7ccc(C)cc7)C(=O)C56)C4C3C2=O)cc1 (stereo not drawn) | 7 | 65* | -4 | -30 | 5 | 11

From PubChem BioAssay
